Several values for one entry are separate records, joined by “and”; a condition that tells them apart may be missing. Equal entries are not always repeated. Results filed as inconclusive are left out. Activity calls are given as the source filed them. Calls follow the shape of the dose curve; as a rule, active = well fitted curve in the direction sought with a large enough effect in the repeat runs; inconclusive = weak or mixed curves; inactive = no such curve, though single readings can be large; an effect the other way counts as inactive or inconclusive.
Target: Cytochrome P450 2D6 (Homo sapiens) (UniProt P10635)
Experiment: Cytochrome P450 family 2 subfamily D member 6 (CYP2D6) small molecule antagonists: luciferase biochemical (cell-free) qHTS assay (AID 1645840)
Settings: P450-Glo CYP2D6 enzyme, luciferin luminescence, 1 h; series mostly up to 57.4 µM
Outline: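 P450-Glo CYP2D6 system: proluciferin substrate converted by enzyme to luciferin, read by luminescence proportional to activity. Enzyme-substrate mix with compound 10 min at room temperature, then NADPH regeneration 1 h before detection reagent.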
Also: nearly all actives have a fitted effect of over 55% in size.
Potency is read from the fitted curve at half-maximal effect.

Cytochrome P450 2D6 (Homo sapiens), sequence (P10635 whole entry, looked up): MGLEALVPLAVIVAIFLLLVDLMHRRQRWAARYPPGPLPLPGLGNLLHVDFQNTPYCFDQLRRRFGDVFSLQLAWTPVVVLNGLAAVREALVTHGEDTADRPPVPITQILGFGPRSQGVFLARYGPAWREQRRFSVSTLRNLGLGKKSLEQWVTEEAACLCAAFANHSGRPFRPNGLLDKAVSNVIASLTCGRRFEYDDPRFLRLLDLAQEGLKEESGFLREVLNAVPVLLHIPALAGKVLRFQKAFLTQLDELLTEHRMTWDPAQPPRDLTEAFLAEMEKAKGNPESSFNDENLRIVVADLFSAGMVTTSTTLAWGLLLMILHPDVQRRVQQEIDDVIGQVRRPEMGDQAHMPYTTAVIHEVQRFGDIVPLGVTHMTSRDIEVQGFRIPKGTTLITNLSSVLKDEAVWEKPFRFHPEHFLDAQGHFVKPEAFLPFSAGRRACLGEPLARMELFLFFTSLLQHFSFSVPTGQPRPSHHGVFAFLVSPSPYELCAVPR

Compound	Potency
c1ccc2c(-c3cnn4cc(-c5ccc(N6CCNCC6)cc5)cnc34)ccnc2c1	inactive
CC(C)(C)c1cc(C(=O)O)c(NC(=O)Nc2ccc3[nH]ncc3c2)s1	3.38 µM (active)
Cc1cnc(C(=O)O)c[n+]1[O-]	inactive
CC(C)OC(=O)C(C)(C)Oc1ccc(C(=O)c2ccc(Cl)cc2)cc1	inactive
CCOC(=O)C1=C(N)Oc2ccc(Br)cc2C1C(C#N)C(=O)OCC (centres undefined)	13.5 µM (active) and 16.9 µM (active) and 23.9 µM (active)
Cc1nc(N)sc1-c1ccnc(Nc2ccc(N3CCOCC3)cc2)n1	inactive
O=c1c(-c2ccc(O)cc2)coc2cc(O)ccc12	inactive
COCCOc1nc(-c2ccc(Cl)c(Cl)c2)n(-c2ccc(NC(=O)CCl)cc2)n1	0.756 µM (active)
COCCOC(=O)C1=C(C)NC2=C(C(=O)CC(c3ccccc3OC)C2)C1c1cccc(O)c1 (centres undefined)	10.7 µM (active)
COC1CCC(N(C(=O)C2CCC(C)CC2)c2cc(C3=CCCCC3)sc2C(=O)O)CC1 (centres undefined)	inactive

Target: Cytochrome P450 2C9 (Homo sapiens) (UniProt P11712)
Experiment: Cytochrome P450 family 2 subfamily C member 9 (CYP2C9) small molecule antagonists: luciferase biochemical (cell-free) qHTS assay (AID 1645842)
Settings: P450-Glo CYP2C9 enzyme assay, luciferin luminescence; series mostly up to 57.4 µM
Outline: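 P450-Glo CYP2C9 system: proluciferin substrate with enzyme in mix containing 0.4% BSA, 10 min at room temperature, then NADPH regeneration solution added and incubated 1 h at 37C. Detection reagent stopped reaction; luminescence read after 20 min as RLU.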

Cytochrome P450 2C9 (Homo sapiens), sequence (P11712 whole entry, looked up): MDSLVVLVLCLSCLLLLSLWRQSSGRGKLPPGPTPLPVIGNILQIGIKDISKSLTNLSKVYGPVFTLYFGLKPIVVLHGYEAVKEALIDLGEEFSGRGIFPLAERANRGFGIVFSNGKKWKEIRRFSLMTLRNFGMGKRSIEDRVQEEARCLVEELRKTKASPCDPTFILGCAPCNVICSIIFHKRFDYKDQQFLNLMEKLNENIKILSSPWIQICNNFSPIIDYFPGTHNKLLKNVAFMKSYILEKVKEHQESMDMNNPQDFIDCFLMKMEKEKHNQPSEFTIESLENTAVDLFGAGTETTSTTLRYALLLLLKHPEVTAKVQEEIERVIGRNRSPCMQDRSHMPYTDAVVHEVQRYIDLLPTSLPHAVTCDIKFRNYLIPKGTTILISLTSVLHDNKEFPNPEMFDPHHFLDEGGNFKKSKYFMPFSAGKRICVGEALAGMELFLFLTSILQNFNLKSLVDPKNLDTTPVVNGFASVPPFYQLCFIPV

Compound	Potency
COc1cc(NC(=O)c2ccc(-c3ccc(Cl)cc3)o2)cc(OC)c1	8.49 µM (active)
COc1ccc(C2CC(c3ccccc3)=NN2c2ccc(S(N)(=O)=O)cc2)cc1 (centres undefined)	6.74 µM (active)
c1ccc2c(-c3cnn4cc(-c5ccc(N6CCNCC6)cc5)cnc34)ccnc2c1	inactive
CC(C)(C)c1cc(C(=O)O)c(NC(=O)Nc2ccc3[nH]ncc3c2)s1	0.477 µM (active)
Cc1cnc(C(=O)O)c[n+]1[O-]	inactive
C[C@H](NC(=O)c1sccc1OCc1ccc(Cl)cc1)c1ccccc1	0.952 µM (active)
O=C(CCN1CCN(C(=O)OCc2cc(Cl)cc(Cl)c2)CC1)c1ccc2[nH]c(=O)oc2c1	7.56 µM (active)
O=C1C[C@@H](c2ccc(O)cc2)Oc2cc(O)cc(O)c21	5.35 µM (active)
CC(C)OC(=O)C(C)(C)Oc1ccc(C(=O)c2ccc(Cl)cc2)cc1	2.45 µM (active)
CCOC(=O)C1=C(N)Oc2ccc(Br)cc2C1C(C#N)C(=O)OCC (centres undefined)	6.01 µM (active) and 12 µM (active) and 10.7 µM (active)
Cc1nc(N)sc1-c1ccnc(Nc2ccc(N3CCOCC3)cc2)n1	6.01 µM (active)
O=c1[nH]cnc2c1ncn2[C@H]1CC[C@@H](CO)O1	inactive
COc1cc2c(cc1OC)CN(CCc1ccc(NC(=O)c3cc(OC)c(OC)cc3NC(=O)c3cnc4ccccc4c3)cc1)CC2	inactive
CC1CCC(C(=O)N(c2cc(C#CC(C)(C)C)sc2C(=O)O)C2CCC(O)CC2)CC1 (centres undefined)	inactive
O=c1c(-c2ccc(O)cc2)coc2cc(O)ccc12	0.213 µM (active)
COCCOc1nc(-c2ccc(Cl)c(Cl)c2)n(-c2ccc(NC(=O)CCl)cc2)n1	4.77 µM (active)
COCCOC(=O)C1=C(C)NC2=C(C(=O)CC(c3ccccc3OC)C2)C1c1cccc(O)c1 (centres undefined)	1.69 µM (active)
O=C(Nc1cccc(Br)c1)c1cccc(S(=O)(=O)N2CCCCCC2)c1	6.01 µM (active)
Cc1ccc(C(C)(O)c2nc3ccccc3s2)c(C)c1 (centres undefined)	3.01 µM (active)

— PubChem BioAssay (NCATS)
